Results from PubChem BioAssay AID1645852 (National Center for Advancing Translational Sciences (NCATS), 2021).
Screen size: about 1,200 compounds; about 160 (13%) were called active. Not shown: some 31% with an inconclusive outcome. The call rests on the fitted dose curve; in most records, active means well fitted inhibition curve with a large enough effect; inconclusive means small, poorly fitted or top-dose-only effect; inactive means no such curve, though single readings can be large or run the other way. The list is a sample of the results. Entries that show only a call come without a potency.

target: Inositol hexakisphosphate kinase 1 (Homo sapiens) (UniProt Q92551); assay: Confirmatory qHTS assay for small molecule inhibitors of Inositol hexaphosphate kinase 1 (IP6K1); details: recombinant IP6K1 kinase, ADP-Glo luminescence, 2 h; series mostly up to 49 µM; further: nearly all actives have a fitted effect of over 65% in size
Sequence (Q92551 whole entry, looked up): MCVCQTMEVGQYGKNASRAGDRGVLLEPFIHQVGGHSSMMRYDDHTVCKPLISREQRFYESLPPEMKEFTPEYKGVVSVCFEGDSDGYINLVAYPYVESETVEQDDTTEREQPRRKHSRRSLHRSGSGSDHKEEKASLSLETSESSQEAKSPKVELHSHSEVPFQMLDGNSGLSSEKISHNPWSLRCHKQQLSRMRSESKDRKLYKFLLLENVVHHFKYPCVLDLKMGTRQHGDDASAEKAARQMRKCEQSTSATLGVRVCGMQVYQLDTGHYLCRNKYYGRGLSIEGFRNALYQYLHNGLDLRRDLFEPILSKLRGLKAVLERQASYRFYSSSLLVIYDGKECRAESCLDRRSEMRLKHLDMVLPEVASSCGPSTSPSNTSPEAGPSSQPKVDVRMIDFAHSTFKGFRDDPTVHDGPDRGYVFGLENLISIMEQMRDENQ
Description: Assay Provider: Huijun Wei, M.S., Ph.D. School of Medicine, Johns Hopkins University, Baltimore, MD Inositol hexakisphosphate kinases (IP6Ks) catalyze pyrophosphorylation of inositol hexakisphosphate (IP6) into inositol 5-diphospho-1,2,3,4,6-pentakisphosphate (IP7), which is involved in numerous areas of cell physiology including glucose homeostasis, blood coagulation and neurological development. Inhibition of IP6Ks may be effective for the treatment of Type II diabetes, thrombosis, and psychiatric disorders. We performed a quantitative high throughput screen (qHTS) of 158,410 compounds for IP6K1 inhibitors using ankinase activity ADP-Glo Max assay. […] Medicinal chemistry SAR efforts in three chemical series identified potent IP6K1 inhibitors, which were further validated in an orthogonal LC-MS IP7 analysis.
PROTOCOL TABLE SEQUENCE No. (e.g., 1, 2, 3, etc.); […] (e.g., Cells, Incubation, Reagent, etc.); VALUE and DESCRIPTION. 1. Reagent, 3 uL of 1.3 mM ATP and 130 uM IP6 mixture in assay buffer was dispensed to a white, 1536-well assay plate. 2. Compound, 23 nL of compounds of the top two doses (57.5 uM and 19.1 uM final concentration) of the libraries were dispensed into the mixture using the Kalypsis pintool. 3. Reagent, 1 uL of 2.4 uM IP6K1 was dispensed to the assay plates. 4. Incubation, 2 hr incubation at room temperature. 5. Reagent, 2 uL of ADP-Glo reagent was added to the wells. 6. Incubation, 1 hr incubation at room temperature. 7. Reagent, 4 uL or ADP-Glo substate was added to the wells. 8. Incubation, 45 min incubation at room temperature. 9. Detection, luminescence signal was detected using the ViewLux microplate imager (PerkinElmer).
Potency means the concentration at half of the fitted maximal effect.

Compound | Potency
CCc1ccccc1N1C(=O)CN(S(=O)(=O)CC)CC1(C)C(=O)NC1CCCCC1 (centres undefined) | inactive
Cc1cc(C)c(/C=C2\C(=O)Nc3ccccc32)[nH]1 | inactive
CC1(C)CN(C(=O)c2ccc(-c3cccc4nc(NC(=O)C5CC5)nn34)cc2)C1 | inactive
CO[C@H]1C=CO[C@@]2(C)Oc3c(C)c(O)c4c(O)c(c(/C=N/N5CCN(C)CC5)c(O)c4c3C2=O)NC(=O)/C(C)=C\C=C[C@H](C)[C@H](O)[C@@H](C)[C@@H](O)[C@@H](C)[C@H](OC(C)=O)[C@@H]1C | inactive
CCOC(=O)c1cc2c(=O)n3ccccc3nc2n(Cc2ccco2)c1=NC(=O)c1ccc(F)cc1 | inactive
CCCS(=O)(=O)c1ncc(Cl)c(C(=O)Nc2scc(-c3ccccc3)c2C(=O)OCC)n1 | inactive
CCOc1ccccc1NC(=O)C1CCCN(S(=O)(=O)c2cn(C)cn2)C1 (centres undefined) | inactive
CC(C)(C)OC(=O)N1CCC(c2c(C(=O)N3CCc4ccccc4C3)cnn2-c2ccc(F)cc2)CC1 | inactive
CCOc1ncccc1C(=O)N1CCN(Cc2ccccc2)CC(O)C1 (centres undefined) | inactive
Cc1ccc(-c2cc(C(=O)Oc3ccccc3Cl)no2)cc1C | inactive
COc1ccc2ncc3c(-c4ccc(C)c(C)c4)nn(CC(=O)NC4CCCC4)c3c2c1 | inactive
Cc1ccc2c(c1)N(CC(=O)NCCCN1CCCCC1)C(=O)c1cccnc1O2 | inactive
O=c1cc(-c2cccnc2)oc2c(-c3ccccc3O)nccc12 | inactive
COc1c(C)cnc(CN(C)C(=O)C2CC(=O)N(C3CCCC3)C2)c1C (centres undefined) | inactive
Cc1ccc(CNC(=O)CCc2c(C)nc3c(c(C)nn3-c3ccccc3)c2C)cc1 | inactive
COc1ccccc1N1CCN(S(=O)(=O)CCNC(=O)COc2ccc(F)cc2)CC1 | inactive
O=C(OCCN1CCOCC1)c1cccnc1Nc1cccc(C(F)(F)F)c1 | inactive

Compound | Potency
CC1=C(C(=O)Nc2ccccc2Cl)C(c2cccs2)n2ncnc2N1 (centres undefined) | inactive
C(=C\c1ccccc1)/CN1CCN(c2nccc(-c3cccnc3)n2)CC1 | inactive
C#C[C@]1(O)CC[C@H]2[C@@H]3CCC4=C/C(=N/O)CC[C@@H]4[C@H]3CC[C@@]21CC | 1.84 µM (active)
Cc1ccc(-c2nnc3ccc(-c4ccoc4)nn23)nc1 | inactive
O=c1ncn(Cc2ccccc2)c2ccc(-c3ccoc3)nc12 | inactive
Cc1ccc(NC(=O)c2cc(S(=O)(=O)NCCC3=CCCCC3)ccc2F)cc1C | inactive
CCOc1cccc2c1N[C@@H](c1ccc(C(=O)O)cc1)[C@H]1CC=C[C@@H]21 | 20.6 µM (active)
CCOC(=O)c1ccc(NC(=O)CCS(=O)(=O)c2ccc(C)cc2)cc1 | inactive
CCOC(=O)c1ccc(CSc2nnc3cc(C)c4ccccc4n23)cc1 | inactive
COc1cc(NC(=O)Nc2cccc(CNC(=O)O[C@H]3CCOC3)c2)ccc1-c1cnco1 | 8.2 µM (active)
Cc1ccc(-c2onc(C)c2C)cc1S(=O)(=O)Nc1ccccn1 | inactive
O=c1c2ccccc2n(Cc2cccc(Cl)c2)c(=O)n1Cc1ccccc1 | inactive
CCc1ccccc1N1CC(c2nc3ccccc3n2CCCCOc2ccccc2)CC1=O (centres undefined) | inactive
CN(C)[C@@H]1C(=O)C(C(N)=O)=C(O)[C@@]2(O)C(=O)C3=C(O)c4c(O)ccc(Cl)c4[C@@H](O)[C@H]3C[C@@H]12 | inactive
COc1ccc(C2Cn3nnc(C(=O)N4CCN(C(=O)c5ccc(C)cc5C)CC4)c3CO2)cc1 (centres undefined) | inactive
Cc1ccncc1C(=O)N1CCC2(CC1)CC(c1ccccc1)C(=O)N2C (centres undefined) | inactive
Cc1cccc(C(=O)N2CCC3(CC2)CC(c2ccccc2)CN(C)C3)n1 (centres undefined) | inactive
